7 molecules from PubChem BioAssay (Tox21) can be followed below.

The structures appear in SMILES notation. Inconclusive results are not listed. Calls of active or inactive are those of the source. Unless noted, the call rests on the fitted dose curve; in most records, active means well fitted curve in the direction sought with a large enough effect in the repeat runs; inconclusive means weak or mixed curves; inactive means no such curve, though single readings can be large; an effect the other way counts as inactive or inconclusive.

A short description of assay [1]: qHTS assay for small molecule agonists of the p53 signaling pathway (AID 651631; calls by dose curve; further: nearly all actives have a fitted effect of over 15% in size; further: potency means the concentration at half of the fitted maximal effect). The gist of the method: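 HCT-116 cells carrying a stable p53 response element–beta-lactamase reporter were plated, rested 5 h at 37 °C, then exposed to compound in DMSO for 16 h at 37 °C; reporter activity was read as FRET substrate fluorescence after 2 h at room temperature.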
A short description of assay [2]: qHTS assay for small molecules that induce genotoxicity in human embryonic kidney cells expressing luciferase-tagged ATAD5 (AID 651632). Further: nearly all actives have a fitted effect of over 15% in size. Further: potency means the concentration at half of the fitted maximal effect. The gist of the method:
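Genotoxicity read-out via ATAD5-luciferase: HEK293T cells, 16 hr compound incubation at 37C, Amplite detection.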

A short description of assay [3]: qHTS assay for small molecule agonists of the p53 signaling pathway - cell viability (AID 651633; calls by dose curve; further: nearly all actives have a fitted effect of over 30% in size; further: potency means the concentration at half of the fitted maximal effect). The gist of the method: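 p53RE-bla cells were treated with compound for 16 hours at 37 C. Cytotoxicity was then measured as CellTiter-Glo luminescence after 30 min at room temperature.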
Assay [4] is described as follows: qHTS assay for small molecules that induce genotoxicity in human embryonic kidney cells expressing luciferase-tagged ATAD5 - cell viability (AID 651634; calls by dose curve; further: nearly all actives have a fitted effect of over 25% in size; further: potency means the concentration at half of the fitted maximal effect). The gist of the method:
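Live-cell protease activity (CellTiter-Fluor, fluorescence) indicates viability. HEK293T cells with luciferase-tagged ATAD5; 15.5 hr compound treatment at 37C.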

Assay [5] can be described thus: qHTS assay for small molecule disruptors of the mitochondrial membrane potential - cell viability (AID 720634; calls by dose curve;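 further: human HepG2 liver cancer cells; nearly all actives have a fitted effect of over 20% in size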). The method, boiled down:
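Human hepatoma HepG2 cells were treated for 1 hr with test chemicals, then given m-MPI dye and CellTiter-Glo. Cell viability reflects luminescence proportional to cellular ATP.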

Assay [6] in a line: qHTS assay to test for compound auto fluorescence at 590 nm (red) in HepG2 cells (AID 720674). The method, boiled down: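 Seeding: 2,000 HepG2 cells/well, MEM/10% FBS, overnight 37 C. Dosing: compound vs DMSO. Incubation: 1 hr, 37 C, 5% CO2. Read: fluorescence 540 ex/590 em, Rose Bengal sodium as red reference.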
Assay [7] in a line: qHTS assay to test for compound auto fluorescence at 535 nm (green) in HepG2 cells (AID 720675).
Assay [8] in a line: qHTS assay to test for compound auto fluorescence at 460 nm (blue) in HEK293 cells (AID 720678). The method, boiled down: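 Intrinsic compound fluorescence is recorded in live HEK293 cultures after overnight incubation at 37C, 5% CO2, using excitation 405 nm and emission 460 nm. Values are referenced to triamterene.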
Assay [9] is described as follows: qHTS assay to test for compound auto fluorescence at 590 nm (red) in HEK293 cells (AID 720679). The gist of the method: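 Red autofluorescence, HEK293 cells: 2,000 cells/well; attach 4-5 hr 37C; add 23 nL cpd or DMSO; incubate o/n 37C 5% CO2; read Ex540/Em590; Rose Bengal sodium reference.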
The nature of assay [10]: qHTS assay to test for compound auto fluorescence at 535 nm (green) in HEK293 cells (AID 720680).
Assay [11] can be described thus: qHTS assay to test for compound auto fluorescence at 535 nm (green) in HEK293 cell free culture (AID 720682). The method, boiled down:
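Read-out: 485/535 nm fluorescence intensity, calibrated against fluorescein. Medium only (DMEM + 10% FBS, no cells); test compound or DMSO vehicle added by pintool before plate reading.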

The nature of assay [12]: qHTS assay to test for compound auto fluorescence at 590 nm (red) in HEK293 cell free culture (AID 720683). The gist of the method:
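Cell-free wells of DMEM with 10% FBS received compound, and intrinsic fluorescence was read at excitation/emission 540/590 nm. Values expressed as equivalence to Rose Bengal sodium.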

The nature of assay [13]: qHTS assay to test for compound auto fluorescence at 590 nm (red) in HepG2 cell free culture (AID 720684). The method, boiled down: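 Compounds are added to culture medium (MEM, 10% FBS) lacking cells, then fluorescence is read at excitation 540 nm, emission 590 nm, with Rose Bengal sodium as the equivalency standard.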
A short description of assay [14]: qHTS assay to test for compound auto fluorescence at 460 nm (blue) in HepG2 cell free culture (AID 720685). The method, boiled down:
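Compound (23 nL) or DMSO pinned into cell-free MEM with 10% FBS; blue fluorescence read at 405/460 nm excitation/emission, expressed as auto-fluorescence equivalency to triamterene.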

A short description of assay [15]: qHTS assay to test for compound auto fluorescence at 535 nm (green) in HepG2 cell free culture (AID 720686).
Assay [16] in a line: qHTS assay to test for compound auto fluorescence at 460 nm (blue) in HepG2 cells (AID 720687). The method, boiled down: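 HepG2 cells in MEM with 10% FBS, attached overnight at 37 C, were exposed to compound or DMSO for 1 hr at 37 C, 5% CO2. Blue fluorescence was read at 405/460 nm, with triamterene as reference fluorophore.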
A short description of assay [17]: qHTS assay for small molecule disruptors of the mitochondrial membrane potential (AID 720635). Further: potency means the concentration at half of the fitted maximal effect. The method, boiled down:
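HepG2 cells exposed to compound 1 hr at 37C, then Mito-MPS dye 30 min. Ratio read of aggregate (540/590 nm) versus monomer (490/535 nm) fluorescence.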

The nature of assay [18]: qHTS assay to test for compound auto fluorescence at 460 nm (blue) in HEK293 cell free culture (AID 720681). The gist of the method: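 Compounds were added to cell-free DMEM with 10% FBS and fluorescence read directly. The blue channel used 405 nm excitation and 460 nm emission, with triamterene as the reference fluorophore.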
Assay [19] deals with Glucocorticoid receptor (Homo sapiens) (UniProt P04150). Nature of the assay: qHTS assay to identify small molecule antagonists of the glucocorticoid receptor (GR) signaling pathway (AID 720692; active means well fitted inhibition curve with a large enough effect in the signal ratio in the repeat runs, not every such curve was filed as active; the % refers to the signal ratio). The gist of the method:
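Fluorescence from cleaved LiveBLAzer B/G FRET substrate reports GRE-driven beta-lactamase in HeLa cells; compounds are tested against 5 nM dexamethasone (final) over 18 h at 37 C, substrate incubation 2 h at room temperature.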

The target is the same in assay [20]. Nature of the assay: qHTS assay to identify small molecule agonists of the glucocorticoid receptor (GR) signaling pathway (AID 720691; active means well fitted activation curve with a large enough effect in the signal ratio in the repeat runs, not every such curve was filed as active; the % refers to the signal ratio). The conditions noted are these: GR-bla HeLa, beta-lactamase reporter ratio, 18 h; activation: at 62.4 µM (top of the series). The gist of the method:
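Beta-lactamase reporter activity, read as fluorescence intensity, was measured in GR-bla HeLa cells exposed to compounds for 18 h at 37 C and then loaded with LiveBLAzer B/G FRET substrate for 2 h at room temperature.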

Glucocorticoid receptor (Homo sapiens), sequence (P04150 whole entry, looked up): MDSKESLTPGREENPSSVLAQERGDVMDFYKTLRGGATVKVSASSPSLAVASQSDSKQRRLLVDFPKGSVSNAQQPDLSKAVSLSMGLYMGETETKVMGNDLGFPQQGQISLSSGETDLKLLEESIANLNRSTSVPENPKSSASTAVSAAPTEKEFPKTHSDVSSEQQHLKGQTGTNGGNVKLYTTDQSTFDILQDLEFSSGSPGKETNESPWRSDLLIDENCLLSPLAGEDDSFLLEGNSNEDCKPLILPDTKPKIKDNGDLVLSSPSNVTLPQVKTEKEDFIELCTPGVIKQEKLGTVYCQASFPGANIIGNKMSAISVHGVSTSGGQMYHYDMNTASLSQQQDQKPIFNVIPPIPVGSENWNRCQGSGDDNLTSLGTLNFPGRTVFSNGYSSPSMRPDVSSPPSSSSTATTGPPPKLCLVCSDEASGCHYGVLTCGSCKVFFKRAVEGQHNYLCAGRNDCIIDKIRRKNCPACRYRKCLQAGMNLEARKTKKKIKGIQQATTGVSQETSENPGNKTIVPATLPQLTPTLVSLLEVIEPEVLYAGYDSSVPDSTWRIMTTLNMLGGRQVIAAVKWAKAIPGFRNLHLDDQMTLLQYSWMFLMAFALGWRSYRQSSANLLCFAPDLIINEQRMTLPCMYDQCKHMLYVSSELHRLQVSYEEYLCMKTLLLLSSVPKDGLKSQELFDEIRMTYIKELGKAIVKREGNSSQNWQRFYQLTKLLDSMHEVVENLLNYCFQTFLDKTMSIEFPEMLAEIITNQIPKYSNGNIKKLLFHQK

Turning to `Clc1ccc2cc3ccccc3cc2c1`, the Potency in assay [1] was 54.4 µM (active). For the same molecule, the Potency result in [2], in [3], in assay [4], in assay [5], in assay [6] and in assay [7] was “inactive” throughout. The Potency entry in assay [8], in assay [9], in assay [12], in assay [13], in assay [14] and in assay [15] was “inactive” each time. In addition, the Potency entry in assay [16] was “inactive”. The molecule was called inactive in assay [10] and in assay [11].

In the case of `Clc1ccc2nsnc2c1NC1=NCCN1`, the Potency result in assay [1], in assay [2], in assay [3], in assay [4], in assay [5] and in assay [17] was “inactive” each time. The Potency result in assay [6], in [7], in assay [8], in assay [18], in assay [12] and in [13] was “inactive” in each case. Besides, the Potency entry in assay [14], in [15], in [16] and in assay [19] was “inactive” in each case. In addition, the call in assay [10] and in [11] was inactive.

Turning to `N=C1N=C(N)c2ccccc21`, the Potency in assay [1] was 24.3 µM (active); in [2], 21.7 µM (active); in [3], 21.7 µM (active). Also, the Potency result in [5], in assay [6], in [7], in assay [8], in [9] and in assay [12] was “inactive” each time. In addition, the Potency result in assay [13], in assay [14], in assay [15] and in assay [16] was “inactive” each time. For the same molecule, the molecule was classed as inactive in assay [10] and in assay [11].

`CSc1cnc(C)cn1`: the Potency result in [1], in assay [2], in [3], in [5], in assay [17] and in assay [6] was “inactive” throughout. In addition, the Potency result in [7], in assay [8], in assay [9], in [18], in assay [12] and in [13] was “inactive” each time. The Potency result in assay [14], in assay [15], in [16] and in [20] was “inactive” each time. Besides, the molecule was called inactive in assay [10].

On to `Cc1cccc(S(=O)(=O)O)c1C`, for which the Potency result in assay [1], in [3], in assay [4], in assay [5], in assay [6] and in [7] was “inactive” in each case. Moreover, the Potency result in assay [8], in assay [18], in assay [12], in assay [13], in assay [15] and in assay [16] was “inactive” throughout. Further, the Potency entry in assay [20] and in assay [19] was “inactive” in each case. In addition, the outcome in assay [10] and in assay [11] was inactive.

For the molecule `N=C1C=CC(=C(c2ccc(N)cc2)c2ccc(N)cc2)C=C1`, the values for the Potency in assay [1], in assay [4] and in assay [17] were 68.6 µM (active), 24.3 µM (active) and 0.0611 µM (active), respectively. For the same molecule, the Potency entry in [2], in assay [6], in assay [7], in [8], in assay [9] and in assay [12] was “inactive” in each case. Moreover, the Potency entry in [13], in [14], in [15] and in assay [16] was “inactive” throughout. The call in assay [10] and in assay [11] was inactive.

On to `Oc1c(Cl)cc(Cl)c2cccnc12`, for which the Potency is 2.37 µM (active) in assay [1], 13.3 µM (active) in assay [2], 2.98 µM (active) in assay [3] and 10.6 µM (active) in [17]. For the same molecule, the Potency result in assay [5], in assay [6], in assay [7], in assay [8], in assay [9] and in [12] was “inactive” in each case. Moreover, the Potency result in assay [13], in [15] and in assay [16] was “inactive” each time. Moreover, the result in assay [10] and in [11] was inactive.
